Test results as given in PubChem BioAssay.
The source made the active and inactive calls.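 How the source made its calls: active means thallium flux through the channel raised or lowered by more than 3 SD from vehicle-only wells, actives on both sides; inactive means the rest.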

Assays:
Experiment in all cases: BK channel mutant inhibitors and activators – cell-based, U2OS BacMam, thallium flux, beta subunits, selectivity assay, profiling panel (AID 1259406);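 further: initial slope of Thallos dye fluorescence rise after thallium is added; log ratio against the mean of 0.3% DMSO vehicle wells on the same plate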
F380Y = settings: U2OS BacMam BK variants, at 30 µM
F380Y/beta1 = settings: U2OS BacMam BK variants, at 30 µM
F380Y/beta2Delta = settings: U2OS BacMam BK variants, at 30 µM
F380Y/beta4 = settings: U2OS BacMam BK variants, at 30 µM
[1] = target: Calcium-activated potassium channel subunit alpha-1 (Homo sapiens) + Leucine-rich repeat-containing protein 26 (Homo sapiens) (UniProt Q12791+Q2I0M4); settings: U2OS BacMam BK variants, F380Y/Slo1WT/gamma1, at 30 µM
R275C = settings: U2OS BacMam BK variants, at 30 µM
R275C/beta1 = settings: U2OS BacMam BK variants, at 30 µM
R275C/beta2Delta = settings: U2OS BacMam BK variants, at 30 µM
R275C/beta4 = settings: U2OS BacMam BK variants, at 30 µM
R275C/Slo1WT/beta2 = settings: U2OS BacMam BK variants, at 30 µM

Measured: log fold change Tl+ flux

Chain of Calcium-activated potassium channel subunit alpha-1 (Homo sapiens) + Leucine-rich repeat-containing protein 26 (Homo sapiens) (Q2I0M4 whole entry, looked up, one chain of several): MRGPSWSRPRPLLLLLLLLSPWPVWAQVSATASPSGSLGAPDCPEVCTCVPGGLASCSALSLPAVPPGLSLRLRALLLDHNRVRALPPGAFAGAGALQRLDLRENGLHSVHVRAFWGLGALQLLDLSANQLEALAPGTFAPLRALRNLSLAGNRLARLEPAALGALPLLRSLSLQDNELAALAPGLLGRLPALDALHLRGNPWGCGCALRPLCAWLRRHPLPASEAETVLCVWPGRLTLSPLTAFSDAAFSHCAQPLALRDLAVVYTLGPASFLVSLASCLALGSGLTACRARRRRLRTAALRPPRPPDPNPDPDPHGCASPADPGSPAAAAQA

Cc1nn(S(=O)(=O)c2ccccc2)c(C)c1Oc1ccc(Cl)cc1
inactive: R275C/beta2Delta -0.0399 | R275C/Slo1WT/beta2 -0.0715
active: F380Y -0.154 | F380Y/beta1 -0.178 | F380Y/beta2Delta -0.15 | F380Y/beta4 -0.668 | [1] -0.342 | R275C -0.199 | R275C/beta1 -0.214 | R275C/beta4 -0.114

Cc1ccc(I)cc1[N+](=O)[O-]
inactive: F380Y 0.00211 | F380Y/beta1 -0.0212 | F380Y/beta2Delta 0.0224 | F380Y/beta4 -0.0253 | [1] 0.0293 | R275C 0.0178 | R275C/beta1 0.00943 | R275C/beta2Delta -0.016 | R275C/beta4 0.00957 | R275C/Slo1WT/beta2 -0.00671

O=S(=O)(Nc1cc(Cl)c(-n2cccc2)cc1Oc1ccc(Cl)cc1)c1ccc(Cl)cc1
inactive: F380Y 0.0117 | F380Y/beta1 -0.0223 | F380Y/beta2Delta 0.00907 | F380Y/beta4 -0.0612 | [1] -0.0472 | R275C 0.0112 | R275C/beta1 -0.0614 | R275C/beta2Delta -0.0256 | R275C/beta4 0.0232 | R275C/Slo1WT/beta2 -0.0536

O=C(CNc1cc(C(F)(F)F)cc(C(F)(F)F)c1)c1ccc(Cl)cc1
inactive: F380Y -0.0386 | F380Y/beta1 0.0507 | F380Y/beta2Delta -0.00515 | F380Y/beta4 -0.0229 | [1] -0.0851 | R275C 0.0058 | R275C/beta1 0.0119 | R275C/beta2Delta 0.000503 | R275C/beta4 0.0102 | R275C/Slo1WT/beta2 0.0351

O=C1NC2CC2N1C(=O)OCc1ccccc1 (stereo not given)
inactive: F380Y 0.0285 | F380Y/beta1 -0.00537 | F380Y/beta2Delta 0.0281 | F380Y/beta4 0.054 | [1] -0.0415 | R275C 0.00866 | R275C/beta1 0.00489 | R275C/beta2Delta 0.0219 | R275C/beta4 -0.029 | R275C/Slo1WT/beta2 -0.0313

O=C(Nc1csc(Cc2c(Cl)cccc2Cl)n1)NN1CCOCC1
active: F380Y/beta4 0.11
inactive: F380Y 0.0786 | F380Y/beta1 0.0031 | F380Y/beta2Delta 0.0515 | [1] -0.0174 | R275C -0.0115 | R275C/beta1 0.0073 | R275C/beta2Delta 0.0159 | R275C/beta4 0.00549 | R275C/Slo1WT/beta2 -0.0281

CCOC(=O)C1CCC(C(=O)OCC)N1C(=O)Nc1ccc(Cl)cc1 (stereo not given)
inactive: F380Y 0.046 | F380Y/beta1 0.00842 | F380Y/beta2Delta 0.0313 | F380Y/beta4 -0.0525 | [1] -0.0039 | R275C 0.0639 | R275C/beta1 0.0271 | R275C/beta2Delta 0.0385 | R275C/beta4 0.0217 | R275C/Slo1WT/beta2 -0.00903

Fc1cccc(Cl)c1CSc1nccn1-c1cccnc1
inactive: F380Y 0.00886 | F380Y/beta1 0.00855 | F380Y/beta2Delta 0.00345 | F380Y/beta4 0.0175 | [1] 0.00834 | R275C 0.0131 | R275C/beta1 0.0289 | R275C/beta2Delta 0.0125 | R275C/beta4 0.0207 | R275C/Slo1WT/beta2 0.0418

Cc1c(Br)sc2sc(-c3ccnc(SCc4ccccc4)n3)c(C)c12
inactive: F380Y -0.00256 | F380Y/beta1 -0.0227 | F380Y/beta2Delta -0.00739 | F380Y/beta4 -0.0356 | [1] 0.0451 | R275C -0.000555 | R275C/beta1 -0.0282 | R275C/beta2Delta 0.0157 | R275C/beta4 -0.00767 | R275C/Slo1WT/beta2 -0.00994

O=C(CN1CCOCC1)Nc1ccccc1Sc1nccc(C(F)(F)F)n1
inactive: F380Y 0.0122 | F380Y/beta1 -0.00692 | F380Y/beta2Delta -0.0219 | F380Y/beta4 -0.00275 | [1] 0.0522 | R275C -0.0101 | R275C/beta1 -0.0285 | R275C/beta2Delta -0.0136 | R275C/beta4 0.0162 | R275C/Slo1WT/beta2 0.0195

O=C(NC(=O)N1CCCCC1)c1cc(Br)cc(Br)c1
active: F380Y -0.337 | F380Y/beta1 -0.109 | F380Y/beta2Delta -0.277 | [1] -0.127 | R275C -0.145
inactive: F380Y/beta4 -0.0283 | R275C/beta1 -0.0155 | R275C/beta2Delta -0.0701 | R275C/beta4 -0.0253 | R275C/Slo1WT/beta2 -0.0054

CC(=O)OCC(=O)C1(O)C(C)CC2C3CCC4CC(=O)C=CC4(C)C3C(O)CC21C (stereo not given)
inactive: F380Y 0.0723 | F380Y/beta1 -0.0034 | F380Y/beta2Delta -0.017 | F380Y/beta4 0.0362 | [1] -0.00155 | R275C 0.00844 | R275C/beta1 0.0348 | R275C/beta2Delta 0.0375 | R275C/beta4 0.0527 | R275C/Slo1WT/beta2 0.00132

NC(CS(=O)(=O)Cc1ccco1)=NO
inactive: F380Y 0.0416 | F380Y/beta1 0.0173 | F380Y/beta2Delta 0.00572 | F380Y/beta4 0.019 | [1] -0.0714 | R275C -0.017 | R275C/beta1 -0.00211 | R275C/beta2Delta -0.0186 | R275C/beta4 -0.0304 | R275C/Slo1WT/beta2 -0.0219

Cc1ccc(C)n1N(C)c1ccc([N+](=O)[O-])cn1
active: F380Y -0.186
inactive: F380Y/beta1 -0.0343 | F380Y/beta2Delta -0.0717 | F380Y/beta4 0.0203 | [1] -0.0125 | R275C -0.0076 | R275C/beta1 -0.0949 | R275C/beta2Delta -0.0509 | R275C/beta4 0.0498 | R275C/Slo1WT/beta2 0.00416

CCCOc1ccccc1C=NNC(=S)Nc1ccc(C)c(C)c1
inactive: F380Y 0.0357 | F380Y/beta1 0.0157 | F380Y/beta2Delta 0.00918 | F380Y/beta4 0.0274 | [1] -0.0242 | R275C -0.0214 | R275C/beta1 0.0271 | R275C/beta2Delta -0.0014 | R275C/beta4 0.00171 | R275C/Slo1WT/beta2 0.0415

O=C1c2ccccc2C(=O)N1CNc1ccc(Oc2ccc(Cl)cc2)cc1
inactive: F380Y 0.0258 | F380Y/beta2Delta 0.0357 | R275C 0.06 | R275C/beta2Delta 0.0194 | R275C/Slo1WT/beta2 0.0127
active: F380Y/beta1 0.986 | F380Y/beta4 0.151 | [1] 0.327 | R275C/beta1 0.443 | R275C/beta4 0.104

CC(=O)N(C(C)=O)c1ccc2c3c(cccc13)CC2
inactive: F380Y 0.051 | F380Y/beta1 -0.00187 | F380Y/beta2Delta -0.0119 | F380Y/beta4 -0.0487 | [1] -0.0226 | R275C 0.0133 | R275C/beta1 0.0421 | R275C/beta2Delta -0.00855 | R275C/beta4 0.0484 | R275C/Slo1WT/beta2 0.0138

NNC(=O)Cc1csc2nc(-c3ccccc3)nn12
inactive: F380Y 0.0124 | F380Y/beta1 0.00927 | F380Y/beta2Delta 0.017 | F380Y/beta4 0.00133 | [1] -0.0179 | R275C 0.0143 | R275C/beta1 0.0323 | R275C/beta2Delta 0.0113 | R275C/beta4 0.0106 | R275C/Slo1WT/beta2 0.0322

ONC=Nc1nonc1-c1cccnc1
inactive: F380Y 0.00986 | F380Y/beta1 -0.0105 | F380Y/beta2Delta -0.0403 | F380Y/beta4 0.000104 | [1] -0.0369 | R275C -0.0128 | R275C/beta1 0.016 | R275C/beta2Delta -0.0342 | R275C/beta4 -0.00156 | R275C/Slo1WT/beta2 0.00719

CCOC(=O)c1ccc(NC(=O)CCC(=O)O)cc1
inactive: F380Y -0.0468 | F380Y/beta1 -0.00176 | F380Y/beta2Delta -0.0505 | F380Y/beta4 0.0259 | [1] 0.0113 | R275C -0.00978 | R275C/beta1 -0.00901 | R275C/beta2Delta -0.0108 | R275C/beta4 -0.0046 | R275C/Slo1WT/beta2 0.0242

COC(=O)c1cncc(Br)c1
inactive: F380Y -0.0118 | F380Y/beta1 0.012 | F380Y/beta2Delta 0.0106 | F380Y/beta4 -0.0443 | [1] -0.0357 | R275C -0.0441 | R275C/beta1 -0.0547 | R275C/beta2Delta -0.0215 | R275C/beta4 -0.021 | R275C/Slo1WT/beta2 -0.0413

COc1cccc(N2CC(=O)N(NC(=O)NC3CCCCC3)CC2=O)c1
inactive: F380Y -0.0108 | F380Y/beta1 -0.0266 | F380Y/beta2Delta -0.0355 | F380Y/beta4 -0.0285 | [1] 0.0234 | R275C 0.0133 | R275C/beta1 -0.0377 | R275C/beta2Delta -0.0493 | R275C/beta4 -0.00116 | R275C/Slo1WT/beta2 -0.0113

Cc1ccc(NC(=S)NCCO)cc1
inactive: F380Y 0.021 | F380Y/beta1 0.0481 | F380Y/beta2Delta 0.0272 | F380Y/beta4 -0.0116 | [1] -0.000511 | R275C 0.0409 | R275C/beta1 -0.0306 | R275C/beta2Delta -0.0145 | R275C/beta4 0.0201 | R275C/Slo1WT/beta2 0.0248

NS(=O)(=O)c1cccc(NC(=O)c2cccnc2Oc2ccccc2)c1
inactive: F380Y -0.000714 | F380Y/beta1 0.008 | F380Y/beta2Delta 0.0103 | F380Y/beta4 -0.015 | [1] -0.0607 | R275C -0.0268 | R275C/beta1 -0.0191 | R275C/beta2Delta 0.01 | R275C/beta4 0.00433 | R275C/Slo1WT/beta2 -0.0182

CCOC(=O)c1c(N)n(-c2ccc(Cl)cc2)c2nc3ccccc3nc12
inactive: F380Y -0.0102 | F380Y/beta1 0.0245 | F380Y/beta2Delta -0.0247 | F380Y/beta4 0.0204 | [1] 0.0261 | R275C -0.0291 | R275C/beta1 -0.0146 | R275C/beta2Delta -0.0215 | R275C/beta4 0.011 | R275C/Slo1WT/beta2 0.0184

CC(C)(C)c1cc2nc(C(F)(F)F)cc(NN=Cc3ccccc3)n2n1
inactive: F380Y 0.0101 | F380Y/beta1 0.0617 | F380Y/beta2Delta 0.0191 | F380Y/beta4 -0.0217 | [1] -0.0501 | R275C -0.0499 | R275C/beta1 -0.0176 | R275C/beta2Delta -0.0336 | R275C/beta4 -0.0304 | R275C/Slo1WT/beta2 -0.0137
